The text below walks through data of PubChem BioAssay (EPA / NIEHS).

Experiment [1] has as its target Glucocorticoid receptor (Homo sapiens) (UniProt P04150). Kind of experiment: NVS_NR_hGR: NovaScreen (NVS) Nuclear Receptor Binding Assay for human Glucocorticoid Receptor (GR) (AID 2283363).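 On AC50: activity is loss of specific radioligand binding signal relative to DMSO.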 The method in brief: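 Single-readout cell-free binding: radioligand plus extracted receptor, 16-hour dosing, filter radiodetection; 25 uM duplicate primary, concentration series secondary.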

In experiment [2] the target is Peroxisome proliferator-activated receptor gamma (Homo sapiens) (UniProt P37231). Kind of experiment: NVS_NR_hPPARg: NovaScreen (NVS) Nuclear Receptor Binding Assay for human Peroxisome Proliferator-activated Receptor gamma (PPARg) (AID 2283370). The method in brief:
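Cell-free fluorescence polarization binding to human PPARg protein, read 2 h after dosing. Primary screen in duplicate at 25 uM, actives followed in concentration series; loss of signal relative to DMSO scored.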

The target of experiment [3] is Nuclear receptor subfamily 1 group I member 2 (Homo sapiens) (UniProt O75469). Kind of experiment: NVS_NR_hPXR: NovaScreen (NVS) Nuclear Receptor Binding Assay for human Pregnane X Receptor (PXR) (AID 2283365).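 Further: a drop in FRET signal versus DMSO baseline means the compound binds.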 The method in brief: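 Cell-free TR-FRET binding assay with extracted human PXR protein, read 2 h after dosing. Primary screen run in duplicate at 25 uM, actives followed in concentration series; loss of signal fitted against DMSO baseline.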
Sequence of Nuclear receptor subfamily 1 group I member 2 (Homo sapiens) (O75469 whole entry, looked up): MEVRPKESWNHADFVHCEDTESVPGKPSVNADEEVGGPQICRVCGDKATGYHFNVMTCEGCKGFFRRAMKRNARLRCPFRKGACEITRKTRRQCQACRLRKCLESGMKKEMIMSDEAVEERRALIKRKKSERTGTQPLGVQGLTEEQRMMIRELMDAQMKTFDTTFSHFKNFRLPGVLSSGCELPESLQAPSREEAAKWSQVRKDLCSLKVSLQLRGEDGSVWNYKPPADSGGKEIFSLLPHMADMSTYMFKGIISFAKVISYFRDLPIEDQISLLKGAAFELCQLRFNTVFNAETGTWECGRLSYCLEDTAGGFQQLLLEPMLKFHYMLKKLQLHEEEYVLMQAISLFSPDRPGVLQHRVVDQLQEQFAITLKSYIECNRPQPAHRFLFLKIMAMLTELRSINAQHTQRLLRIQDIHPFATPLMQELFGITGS

Experiment [4] addresses guinea pig Sigma Receptor, Non-selective Binding, SIGMAR1 (gene 100135589) (UniProt Q60492). Kind of experiment: NVS_OR_gSIGMA_NonSelective: NovaScreen (NVS) Nuclear Receptor Binding Assay for guinea pig Sigma Receptor, Non-selective Binding (AID 2283367). In short, it runs like this: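 Test chemicals were screened in duplicate at 25 uM, then in concentration series if active, against radioligand binding to guinea pig brain membranes; filtration and scintillation counting at 1 h measured remaining bound ligand.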

Experiment [5] relates to guinea pig Dopamine Transporter (DAT), gene 100714898. Kind of experiment: NVS_TR_gDAT: NovaScreen (NVS) Transporter Assay for guinea pig Dopamine Transporter (DAT) (AID 2283369).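 Further: active compounds lower bound radioligand signal relative to DMSO.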 In short, it runs like this: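 Guinea pig striatal membranes, cell-free radioligand binding with filter-based scintillation counting, read 2 h after dosing. Loss of signal versus DMSO baseline; single-concentration primary (25 uM) then concentration-response up to 50 uM.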

Experiment [6] concerns the target human Dopamine Transporter (DAT), SLC6A3 (gene 6531) (UniProt Q01959). Kind of experiment: NVS_TR_hDAT: NovaScreen (NVS) Transporter Assay for human Dopamine Transporter (DAT) (AID 2283374).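 Further: activity means loss of bound radioligand signal relative to DMSO.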 In short, it runs like this:
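Extracted human SLC6A3 protein incubated 1 h with radioligand and test chemical; bound fraction separated on filters and counted. Single 25 uM duplicate screen preceded concentration-response follow-up; positive and negative controls on every plate.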

The subject of experiment [7] is rat Norepinephrine Transporter (NET), gene 83511. In words: NVS_TR_rNET: NovaScreen (NVS) Transporter Assay for rat Norepinephrine Transporter (NET) (AID 2283373). In short, it runs like this:
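Competitive radioligand displacement at the rat NET using forebrain membrane preparations, 1 h incubation, filter-based scintillation readout. Primary testing in duplicate at a single 25 uM concentration; confirmed actives retested across concentrations.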

The target of experiment [8] is human Serotonin Transporter (SERT), SLC6A4 (gene 6532) (UniProt P31645). Kind of experiment: NVS_TR_hSERT: NovaScreen (NVS) Transporter Assay for human Serotonin Transporter (SERT) (AID 2283372). The method in brief:
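Human platelet membrane preparation; displacement of radioligand from serotonin transporter measured after 1 h by filtration and scintillation counting. Single 25 uM duplicate screen, then concentration series for actives, with DMSO as negative baseline.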

Experiment [9] concerns the target human Adenosine Transporter (Adot), SLC29A1 (gene 2030) (UniProt Q99808). Kind of experiment: NVS_TR_hAdoT: NovaScreen (NVS) Transporter Assay for human Adenosine Transporter (Adot) (AID 2283368). In short, it runs like this: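 Binding displacement on U937 extracted protein, read 1 h post-dose by filtration and scintillation counting. Primary duplicate test at 25 uM, then singleton concentration series with 50 uM top; DMSO baseline.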

Experiment [10] concerns the target rat Androgen Receptor (AR), Ar (gene 24208) (UniProt P15207). Kind of experiment: NVS_NR_rAR: NovaScreen (NVS) Nuclear Receptor Binding Assay for rat Androgen Receptor (AR) (AID 2283366). The method in brief:
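Actives from a duplicate single-concentration (25 uM) primary run went on to concentration series. Displacement of radioligand was counted by filtration and scintillation, 18 h post-dose, using prostate extracts from testosterone-pretreated rats, with DMSO as baseline.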

Structures are written as SMILES. Several values for one entry are separate records, joined by “and”; a condition that tells them apart may be missing. Equal entries are not always repeated. Inconclusive results are not listed. Some compounds were tested as several samples or in several runs, with calls that do not always agree. Activity calls are given as the source filed them. How the source made its calls: active means hit-call score of the fitted dose curve at least 0.9, where 1 is the maximum; inconclusive means response in the unintended direction; inactive means score below 0.9.

Sequence of Glucocorticoid receptor (Homo sapiens) (P04150 whole entry, looked up): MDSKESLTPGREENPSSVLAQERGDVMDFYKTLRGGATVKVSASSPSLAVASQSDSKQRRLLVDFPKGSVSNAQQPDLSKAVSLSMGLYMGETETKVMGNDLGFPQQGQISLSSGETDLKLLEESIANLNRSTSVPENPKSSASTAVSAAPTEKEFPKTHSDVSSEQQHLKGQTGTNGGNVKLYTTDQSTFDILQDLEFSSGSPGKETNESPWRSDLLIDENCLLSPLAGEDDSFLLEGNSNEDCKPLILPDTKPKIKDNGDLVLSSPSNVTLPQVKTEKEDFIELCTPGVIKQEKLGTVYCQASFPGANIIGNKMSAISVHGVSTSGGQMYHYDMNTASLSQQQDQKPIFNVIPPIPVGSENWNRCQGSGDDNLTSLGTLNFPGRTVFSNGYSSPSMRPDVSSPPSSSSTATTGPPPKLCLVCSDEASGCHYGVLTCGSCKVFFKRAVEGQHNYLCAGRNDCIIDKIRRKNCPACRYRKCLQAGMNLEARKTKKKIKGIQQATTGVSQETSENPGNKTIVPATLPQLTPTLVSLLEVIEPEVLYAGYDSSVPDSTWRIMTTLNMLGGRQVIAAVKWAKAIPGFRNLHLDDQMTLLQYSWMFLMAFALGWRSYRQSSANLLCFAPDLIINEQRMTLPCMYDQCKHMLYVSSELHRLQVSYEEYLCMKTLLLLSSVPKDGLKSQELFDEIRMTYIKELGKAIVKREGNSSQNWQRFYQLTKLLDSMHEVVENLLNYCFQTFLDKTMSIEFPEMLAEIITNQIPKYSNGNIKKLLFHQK
Sequence of human Serotonin Transporter (SERT), SLC6A4 (gene 6532) (P31645 whole entry, looked up): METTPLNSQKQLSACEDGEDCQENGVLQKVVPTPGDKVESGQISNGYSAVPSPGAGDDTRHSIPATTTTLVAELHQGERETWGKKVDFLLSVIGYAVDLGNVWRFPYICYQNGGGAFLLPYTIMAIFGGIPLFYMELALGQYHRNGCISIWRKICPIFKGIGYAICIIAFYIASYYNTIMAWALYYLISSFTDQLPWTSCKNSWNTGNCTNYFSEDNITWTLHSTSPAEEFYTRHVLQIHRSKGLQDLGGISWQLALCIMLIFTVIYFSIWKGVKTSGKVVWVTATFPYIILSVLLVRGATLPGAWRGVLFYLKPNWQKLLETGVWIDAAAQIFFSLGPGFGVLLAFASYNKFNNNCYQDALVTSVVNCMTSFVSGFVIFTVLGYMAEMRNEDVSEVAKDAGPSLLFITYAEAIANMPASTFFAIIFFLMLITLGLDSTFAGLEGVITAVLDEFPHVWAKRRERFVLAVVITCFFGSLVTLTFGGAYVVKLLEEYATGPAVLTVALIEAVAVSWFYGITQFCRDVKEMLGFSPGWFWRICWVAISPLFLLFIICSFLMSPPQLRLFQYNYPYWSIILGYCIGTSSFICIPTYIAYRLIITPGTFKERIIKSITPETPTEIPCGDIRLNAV
Sequence of human Dopamine Transporter (DAT), SLC6A3 (gene 6531) (Q01959 whole entry, looked up): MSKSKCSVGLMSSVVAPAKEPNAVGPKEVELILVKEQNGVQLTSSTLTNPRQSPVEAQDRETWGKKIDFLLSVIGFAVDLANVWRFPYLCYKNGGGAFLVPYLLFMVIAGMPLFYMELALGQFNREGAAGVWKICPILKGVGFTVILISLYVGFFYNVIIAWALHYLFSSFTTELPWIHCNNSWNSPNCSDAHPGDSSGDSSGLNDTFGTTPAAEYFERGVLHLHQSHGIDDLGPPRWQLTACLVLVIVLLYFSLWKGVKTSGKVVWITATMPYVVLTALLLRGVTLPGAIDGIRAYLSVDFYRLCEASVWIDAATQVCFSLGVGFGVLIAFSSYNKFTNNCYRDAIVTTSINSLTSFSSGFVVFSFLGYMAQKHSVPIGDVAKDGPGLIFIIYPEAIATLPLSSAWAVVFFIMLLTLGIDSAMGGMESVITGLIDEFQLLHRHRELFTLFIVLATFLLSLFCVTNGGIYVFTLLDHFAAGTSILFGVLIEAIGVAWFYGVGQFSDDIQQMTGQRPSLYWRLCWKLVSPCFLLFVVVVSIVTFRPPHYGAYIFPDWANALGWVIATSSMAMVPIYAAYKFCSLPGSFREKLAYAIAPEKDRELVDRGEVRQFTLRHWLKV
Sequence of rat Androgen Receptor (AR), Ar (gene 24208) (P15207 whole entry, looked up): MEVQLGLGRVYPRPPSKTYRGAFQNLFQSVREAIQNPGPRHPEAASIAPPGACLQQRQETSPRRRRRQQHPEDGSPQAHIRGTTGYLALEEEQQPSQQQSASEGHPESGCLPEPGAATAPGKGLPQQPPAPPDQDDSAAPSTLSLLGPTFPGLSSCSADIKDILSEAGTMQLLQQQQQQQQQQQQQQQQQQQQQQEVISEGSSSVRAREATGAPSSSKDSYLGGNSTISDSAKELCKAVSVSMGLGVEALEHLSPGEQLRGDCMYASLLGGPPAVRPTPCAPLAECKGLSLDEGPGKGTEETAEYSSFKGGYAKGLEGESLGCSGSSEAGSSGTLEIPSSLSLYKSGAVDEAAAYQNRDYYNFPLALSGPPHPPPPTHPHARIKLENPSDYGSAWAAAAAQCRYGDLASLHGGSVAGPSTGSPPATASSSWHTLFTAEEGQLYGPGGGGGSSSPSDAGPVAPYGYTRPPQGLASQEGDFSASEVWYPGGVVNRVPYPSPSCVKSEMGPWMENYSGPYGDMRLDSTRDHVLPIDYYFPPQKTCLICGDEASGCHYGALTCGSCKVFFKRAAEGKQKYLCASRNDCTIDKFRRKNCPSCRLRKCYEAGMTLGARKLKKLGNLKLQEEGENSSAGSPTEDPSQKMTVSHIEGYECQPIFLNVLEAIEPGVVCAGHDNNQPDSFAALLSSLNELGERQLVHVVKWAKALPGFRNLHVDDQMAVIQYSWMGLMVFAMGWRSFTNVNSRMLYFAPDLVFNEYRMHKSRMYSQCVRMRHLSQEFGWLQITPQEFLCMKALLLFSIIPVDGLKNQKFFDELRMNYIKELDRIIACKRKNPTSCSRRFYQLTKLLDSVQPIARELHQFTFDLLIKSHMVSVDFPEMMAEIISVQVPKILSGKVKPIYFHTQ
Sequence of guinea pig Sigma Receptor, Non-selective Binding, SIGMAR1 (gene 100135589) (Q60492 whole entry, looked up): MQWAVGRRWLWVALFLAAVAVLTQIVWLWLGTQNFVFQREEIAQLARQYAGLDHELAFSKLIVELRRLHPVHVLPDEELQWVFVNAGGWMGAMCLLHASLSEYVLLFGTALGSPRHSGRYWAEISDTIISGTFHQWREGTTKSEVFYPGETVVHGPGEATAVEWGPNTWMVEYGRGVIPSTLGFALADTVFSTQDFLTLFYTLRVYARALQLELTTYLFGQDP
Sequence of human Adenosine Transporter (Adot), SLC29A1 (gene 2030) (Q99808 whole entry, looked up): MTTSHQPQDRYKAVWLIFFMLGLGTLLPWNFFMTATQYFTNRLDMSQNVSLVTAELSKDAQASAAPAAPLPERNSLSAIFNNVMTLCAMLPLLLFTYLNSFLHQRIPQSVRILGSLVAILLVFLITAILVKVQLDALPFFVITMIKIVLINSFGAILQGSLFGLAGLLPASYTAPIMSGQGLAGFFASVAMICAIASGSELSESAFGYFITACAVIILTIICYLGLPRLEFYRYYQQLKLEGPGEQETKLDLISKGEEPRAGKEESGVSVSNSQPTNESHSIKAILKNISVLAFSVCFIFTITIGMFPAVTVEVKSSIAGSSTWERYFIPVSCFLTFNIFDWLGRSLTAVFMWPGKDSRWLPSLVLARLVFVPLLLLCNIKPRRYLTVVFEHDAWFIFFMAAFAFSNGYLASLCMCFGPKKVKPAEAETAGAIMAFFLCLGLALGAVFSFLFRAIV
Sequence of Peroxisome proliferator-activated receptor gamma (Homo sapiens) (P37231 whole entry, looked up): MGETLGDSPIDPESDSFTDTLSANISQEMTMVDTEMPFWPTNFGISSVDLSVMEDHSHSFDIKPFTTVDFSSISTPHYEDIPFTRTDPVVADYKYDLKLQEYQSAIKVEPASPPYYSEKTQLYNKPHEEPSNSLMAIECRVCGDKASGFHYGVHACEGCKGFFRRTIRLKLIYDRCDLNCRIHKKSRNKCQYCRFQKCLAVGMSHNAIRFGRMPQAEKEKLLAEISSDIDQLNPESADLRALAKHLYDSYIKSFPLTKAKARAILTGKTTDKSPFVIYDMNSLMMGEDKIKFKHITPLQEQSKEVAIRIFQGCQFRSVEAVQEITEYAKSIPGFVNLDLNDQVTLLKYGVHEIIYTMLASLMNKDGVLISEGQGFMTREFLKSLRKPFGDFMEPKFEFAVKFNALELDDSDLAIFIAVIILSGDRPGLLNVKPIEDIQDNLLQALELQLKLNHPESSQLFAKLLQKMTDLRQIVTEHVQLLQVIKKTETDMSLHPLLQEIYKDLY

As usually defined, the AC50 is the midpoint of the concentration-response curve, whichever way the signal moves. `Cc1c2ccccc2c(C)c2c1ccc1ccccc12`: in experiment [1], the half-maximal activity concentration (AC50) was 15.3 µM (active). Moreover, the outcome in experiment [2] was inactive.
Take `CCN(CC)C(=O)c1cc(S(=O)(=O)Cc2ccccc2)c(N2CCC(c3ccccc3)CC2)cc1N(CC)CCN(C)C`: the AC50 was 14.2 µM (active) in experiment [1]; 15.4 µM (active) in experiment [3]; 6.21 µM (active) in [4]; 6.53 µM (active) in [5]; 5.63 µM (active) in experiment [6].
`Oc1ccc2ccccc2c1`: the result in experiment [1] and in experiment [2] was inactive. For the same compound, the AC50 in experiment [5] is 21.3 µM (active); in [7], 7.87 µM (active); in [6], 10.1 µM (active).
Take `CN(C[C@@H](CC[N+]12CCC(C3CCCCC3)(CC1)CC2)c1ccc(Cl)c(Cl)c1)C(=O)c1cc(C(F)(F)F)cc(C(F)(F)F)c1`: the AC50 in experiment [1] is 6.49 µM (active); in experiment [3], 25 µM (active); in [8] it was 17.5 µM (active); in experiment [6], 1.95 µM (active).
As to `CC/C(=C(/CC)c1ccc(O)cc1)c1ccc(O)cc1`, the concentration at half-maximal activity (AC50) was 177 nM (active) and 162 nM (active) and 1.27 µM (active) in experiment [1]; 17.6 µM (active) in experiment [9]; 16.2 µM (active) in experiment [6].
Regarding `Oc1ccccc1`, the result in [3] was inactive.
For the compound `CCN(Cc1cccnc1)C(=O)c1cccc(Cl)c1[C@]1(C)C(=O)N(Cc2ccc(OC)cc2OC)c2ccc(Cl)cc21`, the AC50 in experiment [1] was 4.93 µM (active); in experiment [9], 1.55 µM (active).
Consider `CCCCCCCCOC(=O)c1cc(O)c(O)c(O)c1`, for which the AC50 in experiment [1] is 1.14 µM (active); in [9], 22.2 µM (active); in experiment [2], 25 µM (active); in [6], 19.9 µM (active).
For `CN(C)C(=O)C1(N2CCCCC2)CCN(CC[C@@]2(c3ccc(Cl)c(Cl)c3)CN(C(=O)c3ccccc3)CCO2)CC1`, the AC50 was 3.41 µM (active) in [1]; 6 µM (active) in experiment [4]; 6.54 µM (active) in experiment [5]; 36 µM (active) in [8]; 13.5 µM (active) in experiment [7]; 2.76 µM (active) in experiment [6].
Consider `CN1C(=O)N(c2ccccc2Br)Cc2cnc(Nc3ccc4c(c3)OCC(CO)O4)nc21` (centres undefined), for which the compound was classed as inactive in experiment [1]. The AC50 in experiment [2] is 25 µM (active).
Take `Cc1cc(F)ccc1-c1cc(N2CC[C@@H](O)[C@H]2CO)ncc1N(C)C(=O)C(C)(C)c1cc(C(F)(F)F)cc(C(F)(F)F)c1`: the AC50 in experiment [1] is 4.3 µM (active); in experiment [5], 8.3 µM (active). For the same compound, the result in experiment [10] and in experiment [2] was inactive.
With `C[C@]12CC[C@@H]3c4ccc(O)cc4CC[C@H]3[C@@H]1CC[C@H]2O`, the AC50 is 374 nM (active) and 448 nM (active) and 261 nM (active) in experiment [1]; 0.231 µM (active) in experiment [5]; 0.252 µM (active) in experiment [6]. For the same compound, the call in experiment [1], in experiment [3] and in experiment [2] was inactive.
`O=C(O)c1ccccc1-n1cc(C(=O)O)c(=O)c2cc(Nc3c(F)cc(F)cc3Cl)c(Cl)cc21`: the concentration at half-maximal activity (AC50) in experiment [1] was 25 µM (active). The result in experiment [2] was inactive.
As for `COc1ccc2cc(S(=O)(=O)N[C@H](CC(=O)N[C@H](Cc3ccc(CN4[C@H](C)CCC[C@@H]4C)cc3)C(=O)N(C)C(C)C)c3ccc4c(c3)OCO4)ccc2c1`, the call in experiment [1] and in experiment [8] was inactive. The AC50 was 1.74 µM (active) in experiment [4], 9.24 µM (active) in experiment [9], 13.9 µM (active) in experiment [5] and 12.1 µM (active) in experiment [6].
Consider `O=C1CCC(C2CCCCC2)CC1`, for which the result in experiment [3] and in experiment [2] was inactive. The AC50 in [4] was 25 µM (active).
Regarding `NC(=O)c1nc(-c2cccc(-c3cc(F)ccc3OCC(F)(F)C(F)(F)F)c2)n[nH]1`, in experiment [3], the call was inactive.
In the case of `CN(C)c1ccc(C(=C2C=CC(=[N+](C)C)C=C2)c2ccc(N(C)C)cc2)cc1`, the concentration at half-maximal activity (AC50) was 1.87 µM (active) in experiment [1]; 6.47 µM (active) in experiment [3]; 6.51 µM (active) in [10]; 14.8 µM (active) in experiment [4]; 7.35 µM (active) in [9]; 7.68 µM (active) in experiment [5]. Moreover, the AC50 is 1.4 µM (active) in experiment [2] and 4.25 µM (active) in experiment [6].
As for `O=c1c(-c2ccc(O)cc2)coc2cc(O)cc(O)c12`, the result in experiment [3] and in experiment [10] was inactive. The AC50 in [2] was 39.4 µM (active).
As to `COc1cc(C(=O)NC2CCN(C)CC2)ccc1Nc1ncc2c(n1)N(C1CCCC1)CC(F)(F)C(=O)N2C`, the concentration at half-maximal activity (AC50) is 9.44 µM (active) in experiment [1]; 9.05 µM (active) in experiment [4]; 1.27 µM (active) in experiment [9]; 13.8 µM (active) in [5]; 9.31 µM (active) in experiment [7]; 8.6 µM (active) in experiment [6].
Take `CC(C)(O)c1ccc(CNC(=O)c2cccnc2Oc2ccc3nonc3c2)cc1`: the result in experiment [1] and in experiment [2] was inactive.
`Clc1ccccc1C(c1ccccc1)(c1ccccc1)n1ccnc1`: the concentration at half-maximal activity (AC50) in experiment [1] was 0.7 µM (active). The call in experiment [3] was inactive.
`CC(C)(c1cc(Br)c(O)c(Br)c1)c1cc(Br)c(O)c(Br)c1`: in experiment [1], the AC50 was 4.97 µM (active).
On to `O=C(O)Cc1cc(I)c(Oc2ccc(O)c(I)c2)c(I)c1`, for which the AC50 in experiment [1] is 561 nM (active) [middle of 4 runs]. For the same compound, the call in experiment [3] and in experiment [2] was inactive.
`CCOC(=O)O[C@H](C)OC(=O)c1ccc2c(c1)cc(C(=O)NC1CCN(C(C)C)CC1)n2Cc1cc(-c2ccc(Cl)s2)on1`: the AC50 in experiment [1] was 4.59 µM (active); in experiment [4], 0.226 µM (active); in experiment [5] it was 13.8 µM (active); in experiment [7], 15.5 µM (active); in [6], 3.21 µM (active). For the same compound, the compound was called inactive in experiment [8].
Regarding `NCc1cccc(C2CCN(C(=O)c3ccc(C#Cc4ccccc4F)o3)CC2)c1`, the AC50 is 7.56 µM (active) in [1]; 7.85 µM (active) in [3]; 15.4 µM (active) in experiment [10]; 13.2 µM (active) in experiment [4]; 25 µM (active) in [9]; 10 µM (active) in experiment [5]. Besides, the AC50 in experiment [2] is 5.98 µM (active); in experiment [7] it was 18.9 µM (active); in experiment [6] it was 1.79 µM (active). For the same compound, the outcome in [8] was inactive.
With `CCCCOC(=O)c1ccc(O)cc1`, the outcome in experiment [1], in [3], in experiment [10] and in [2] was inactive. Moreover, the AC50 in experiment [4] was 4.2 µM (active); in experiment [5] it was 25 µM (active).
For `CC[C@@H]1C[C@H](N(Cc2cc(C(F)(F)F)cc(C(F)(F)F)c2)C(C)=O)c2cc(C(F)(F)F)ccc2N1C(=O)OC(C)C`, in experiment [1], the call was inactive.
As to `C[C@]12CC[C@@H]3c4ccc(O)cc4CC[C@H]3[C@@H]1CCC2=O`, the outcome in [10] was inactive.
Consider `O=C(Nc1ccc(Cl)cc1)Nc1ccc(Cl)c(Cl)c1`, for which, in experiment [8], the outcome was inactive.
Take `O=C1c2ccccc2C(=O)N1CCc1noc(-c2ccc(CN3CCCCCC3)s2)n1`: the call in [8] was inactive. Further, the AC50 in experiment [7] is 7.26 µM (active).
In the case of `Clc1cc(Cl)c2c(c1)N=C1CCCCCN1C2`, the AC50 in [7] is 4.16 µM (active).
